This note sets out measurements from PubChem BioAssay.

SMILES strings stand for the structures. Inconclusive results are not listed. Active and inactive are the calls of the source.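 The calls were made as follows, unless noted: active = cell viability at or below a set limit in both duplicate runs, the limit being the all-compound median minus 4 SD (cut at about 23% in these data, passing the limit was not always enough); inconclusive = no clear call, values can overlap the other calls; inactive = the rest.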

Experiment [1] can be described thus: reducers of endogenous Her2 protein level, primary screen, SKBR3 breast tumor cells, AlphaScreen, ATP viability (AID 461;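 active = Her2 level under about 52% in both replicate screens, with viability over 70% of control, limit read from the data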;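 as to Her2 level: lower value means less Her2 protein in the cells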;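 as to viability: percent of carrier control wells set as 100% viability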). The conditions noted are these: 18-24 h, measured here: SKBR3 viability, ATP luminescence, at 10 µM. In general terms: Bead proximity is the source of the signal in Alpha formats.
Experiment [2] addresses Receptor tyrosine-protein kinase erbB-2 (Homo sapiens) (UniProt P04626). The description is as above. The conditions noted are these: 18-24 h, at 10 µM, stronger effect = lower value.
A short description of experiment [3]: SK-BR-3 cell growth inhibitors, pilot screen, 24 h, human (AID 572;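 active = viability at or below 10% of carrier control in both of two separate runs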;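 also: compound exposure lasted between 18 and 24 h rather than exactly 24 h; 100% = carrier-treated control wells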). The conditions noted are these: SK-BR-3 viability, CellTiter-Glo luminescence, at 10 µM, stronger effect = lower value. Background: Cellular ATP, detected with luciferase, serves as a proxy for viable cell number.
Experiment [4] can be described thus: HUVEC growth inhibition – cell-based, human, primary screen (AID 575;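 active = viability at or below 30% in both replicate assays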;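 also: 100% = median of untreated cell wells with 0.1% DMSO on each plate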). The conditions noted are these: HUVEC proliferation, CellTiter-Glo luminescence, 72 h; at 10 µM; stronger effect = lower value.
Experiment [5] in a line: growth inhibitors of H69AR lung tumor, primary screen, human, duplicate replicates (AID 580;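 active = viability at or under a set limit in both replicates, limit being median viability minus 3 SD, cut at about 48% in these data, passing the limit was not always enough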;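 also: 100% = mean luminescence of untreated wells and 0% = no signal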). The conditions noted are these: H69AR lung tumor cells viability, ATP luminescence, 72 h; at 10 µM; stronger effect = lower value.
Experiment [6] in a line: reversal of MRP1-mediated doxorubicin resistance, pilot screen, H69AR cells, doxorubicin co-treatment (AID 601;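 active = viability loss from added drug above about 55%, and viability with drug at most 40%, in both replicates, limit read from the data, passing the limit was not always enough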). Conditions: CellTiter-Glo, 72 h, at 10 µM; for differential viability (reversal): stronger effect = higher value.
Experiment [7] can be described thus: 384-well plate pilot, post-Golgi transport modulator project, inhibition of yeast transport mutant growth (AID 636; in the data active = inhibition above about 31%). The conditions noted are these: absorbance 615 nm, about 18 h, stronger effect = higher value.
A short description of experiment [8]: growth suppression of yeast trafficking mutant, preliminary HTS, modulators of trafficking downstream of Golgi apparatus project, 1536-format plate, OD 615 nm (AID 637; in the data active = inhibition above about 30%). The conditions noted are these: yeast transport mutant growth, absorbance 615 nm, 18 h; stronger effect = higher value.
Experiment [9] is described as follows: OD615 S. cerevisiae growth inhibition, permissive medium, pilot counter-assay, permissive growth control for S. cerevisiae lifespan shortening project (AID 705;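 active = growth inhibition above 25% in both replicates, a cutoff set 3 SD above the mean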). The conditions noted are these: OD615, 24 h, at 10 µM, stronger effect = higher value.
Experiment [10] can be described thus: Restrictive medium S. cerevisiae growth inhibition, OD615, pilot screen of yeast lifespan reduction project, restrictive growth control (AID 706;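 active = growth inhibition above a set limit, 3 SD over mean compound inhibition, in both replicates, cut at about 43% in these data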;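 also: modified DeaD lifespan yeast strain shifted to restrictive glucose medium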). Conditions: OD615, 48 h, at 10 µM, stronger effect = higher value.
Experiment [11] is described as follows: viability gain of MRP-1-high H69AR cells under doxorubicin, pilot screen, MRP-1 activator project, CellTiter-Glo, duplicate (AID 807;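 active = viability increase at or above a cutoff of the median across tested compounds plus 3 SD, cut at about 8.5% in these data, passing the limit was not always enough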;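 also: compound pretreatment 18-22 h then 72 h combined with doxorubicin; 0% = doxorubicin alone and 100% = vehicle without doxorubicin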). Conditions: H69AR viability with doxorubicin, CellTiter-Glo luminescence; at 10 µM; stronger effect = higher value.
Experiment [12] is described as follows: growth suppression of beta-catenin knockout HCT116, pilot screen, human colon tumor cells (AID 823).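 Also: 0% = wells killed by 20 µM Hyamine and 100% = untreated DMSO cell wells.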 The conditions noted are these: CellTiter-Glo, 60 h, at 10 µM, stronger effect = lower value.
Experiment [13] is described as follows: growth suppression of PTEN-deleted HCT116, pilot screen, cell-based, HCT116 clonal line, CellTiter-Glo (AID 824;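 active = viability at or below 27.92% in each of two runs, the all-compound median minus 4 SD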;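 also: 0% = 20 µM Hyamine control and 100% = vehicle cell control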). Conditions: 60 h, at 10 µM, stronger effect = lower value.
A short description of experiment [14]: inhibitors of the yeast RAM network, pilot screen, dse1pr::URA3 reporter, 5-FOA selection (AID 869;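 active = inhibition over a set limit, the all-compound mean plus 3 SD, in both replicate runs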;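 also: 0% = DMSO wells with no growth and 100% = 10 µM 1-NA-PP1 with full growth; RAM network block rescues cells from 5-FOA so hits raise OD615 growth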). The conditions noted are these: S. cerevisiae dse1pr::URA3 5-FOA growth, OD615, 2 d; at 10 µM; stronger effect = higher value; strain carries analog-sensitive mutant Cbk1 kinase.
A short description of experiment [15]: RAM signaling pathway blockade in yeast – S. cerevisiae, Pdr1DBD-CYC8 efflux-inhibited sensitized strain, primary screen (AID 1298;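 active = RAM network inhibition above 8.4% in each of two replicates, 3 SD over the compound average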;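 also: 0% = DMSO untreated cells without growth and 100% = 10 µM 1-NA-PP1 full growth; higher means more yeast growth rescued from 5-FOA killing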). The conditions noted are these: S. cerevisiae cbk1-as DSE1-URA3 strain, 5-FOA growth OD615, 2 d; at 50 µM; stronger effect = higher value.
[16] abbreviates: H69AR cells + 2 uM doxorubicin, measured here: viability with 2 uM doxorubicin, stronger effect = lower value.
Setting [17] is: H69AR cells, compound alone cytotoxicity.

Receptor tyrosine-protein kinase erbB-2 (Homo sapiens), sequence (P04626 whole entry, looked up): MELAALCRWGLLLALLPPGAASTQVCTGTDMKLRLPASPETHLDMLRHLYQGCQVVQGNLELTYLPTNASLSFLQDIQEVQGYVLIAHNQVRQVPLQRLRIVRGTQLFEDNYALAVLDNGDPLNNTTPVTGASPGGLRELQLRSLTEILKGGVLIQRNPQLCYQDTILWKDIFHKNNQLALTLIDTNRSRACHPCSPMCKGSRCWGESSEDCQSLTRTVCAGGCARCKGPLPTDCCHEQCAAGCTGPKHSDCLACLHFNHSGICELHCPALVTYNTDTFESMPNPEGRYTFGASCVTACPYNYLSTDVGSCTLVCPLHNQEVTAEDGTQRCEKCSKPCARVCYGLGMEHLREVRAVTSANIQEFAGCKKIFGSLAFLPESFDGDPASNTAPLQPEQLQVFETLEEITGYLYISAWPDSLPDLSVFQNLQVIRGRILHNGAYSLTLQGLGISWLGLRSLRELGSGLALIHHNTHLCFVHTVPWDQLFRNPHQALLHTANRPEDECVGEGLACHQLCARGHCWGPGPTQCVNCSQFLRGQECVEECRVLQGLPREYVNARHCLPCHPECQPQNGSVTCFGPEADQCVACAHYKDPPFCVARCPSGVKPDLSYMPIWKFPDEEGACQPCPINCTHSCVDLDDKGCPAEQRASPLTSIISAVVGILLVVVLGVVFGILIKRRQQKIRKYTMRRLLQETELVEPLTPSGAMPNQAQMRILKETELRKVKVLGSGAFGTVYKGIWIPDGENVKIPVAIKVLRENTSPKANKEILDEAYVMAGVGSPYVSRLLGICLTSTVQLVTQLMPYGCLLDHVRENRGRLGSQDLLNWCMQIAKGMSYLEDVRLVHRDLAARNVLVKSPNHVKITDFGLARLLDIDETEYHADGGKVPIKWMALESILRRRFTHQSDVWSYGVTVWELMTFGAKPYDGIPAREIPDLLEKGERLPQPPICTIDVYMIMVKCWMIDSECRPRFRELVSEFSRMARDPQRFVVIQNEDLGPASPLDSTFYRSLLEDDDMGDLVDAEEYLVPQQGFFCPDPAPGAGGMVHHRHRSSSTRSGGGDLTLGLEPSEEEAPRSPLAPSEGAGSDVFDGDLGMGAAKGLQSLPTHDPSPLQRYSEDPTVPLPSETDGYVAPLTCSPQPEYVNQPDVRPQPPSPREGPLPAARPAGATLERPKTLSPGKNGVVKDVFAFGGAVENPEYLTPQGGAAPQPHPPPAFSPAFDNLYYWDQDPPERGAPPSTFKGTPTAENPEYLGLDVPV

For orientation: viability means a read-out of living cells in per cent, often relative to untreated cells. In general, inhibition refers to the change of the read-out against control, counted positive when it falls. As for `CCOc1ccc(NC(=O)CN2C(=O)C3CCCN3C2=O)cc1` (stereo not given), the viability in [1] is 85%; in experiment [3], 85% (inactive); in [4] it was 94.6% (inactive); in experiment [5], 101% (inactive); in [6] (setting [16]) it was 97.5%; in [6] (setting [17]), 101%. Also, the figures for the viability in [12] and in experiment [13] were 102% (inactive) and 97.1% (inactive), respectively. For the same compound, the Her2 level in experiment [2] is 106% (inactive). In experiment [6] (H69AR cells + 2 uM doxorubicin), the differential viability (reversal) is 3.86% (inactive). Further, the inhibition in experiment [7] is -2.53% (inactive); in experiment [8], 3.67% (inactive); in experiment [14], -0.315% (inactive). The growth inhibition in experiment [9] is -4.76% (inactive); in experiment [10], -13.8% (inactive). Also, the viability increase in experiment [11] was -0.9% (inactive). Further, in experiment [15], the RAM network inhibition is 2.93% (inactive).
Consider `NC(=O)CSc1cn(CCNC(=O)c2cccs2)c2ccccc12`, for which the viability in experiment [1] was 99.5%; in experiment [3], 99.5% (inactive); in experiment [4] it was 99.4% (inactive); in experiment [5] it was 93.4% (inactive); in experiment [6] (setting [16]), 91.9%; in [6] (setting [17]), 93.4%. Moreover, the figures for the viability in [12] and in [13] were 107% (inactive) and 94.8% (inactive), respectively. The Her2 level in experiment [2] is 92.5% (inactive). Further, the differential viability (reversal) in experiment [6] (H69AR cells + 2 uM doxorubicin) is 1.49% (inactive). In addition, the inhibition was -4% (inactive) in [7], -2.83% (inactive) in experiment [8] and 1.34% (inactive) in experiment [14]. In addition, the figures for the growth inhibition in experiment [9] and in experiment [10] were -14.1% (inactive) and -28% (inactive), respectively. Moreover, in experiment [11], the viability increase was -0.44% (inactive). Also, the RAM network inhibition in [15] is 5.84% (inactive).
As to `COc1ccc(N(CC(=O)Nc2ccc3c(c2)OCO3)S(=O)(=O)c2c(C)nn(C)c2C)cc1`, the viability in experiment [1] was 90.5%; in experiment [3], 90.5% (inactive); in [4], 118% (inactive); in experiment [5] it was 99% (inactive); in experiment [6] (setting [16]), 85.1%; in experiment [6] (setting [17]), 99%. The viability in experiment [12] was 93.3% (inactive); in experiment [13], 90.5% (inactive). The Her2 level in [2] was 90.5% (inactive). Further, in experiment [6] (H69AR cells + 2 uM doxorubicin), the differential viability (reversal) was 13.8% (inactive). Besides, the inhibition in [7] was -0.38% (inactive); in [8] it was 1% (inactive); in experiment [14], 2.33% (inactive). Besides, the growth inhibition in [9] was -8.51% (inactive); in experiment [10] it was -11.5% (inactive). Further, in [11], the viability increase is -2.78% (inactive). In [15], the RAM network inhibition is 3.88% (inactive).
In the case of `COc1ccc(OC)c(C(C)NC=O)c1` (stereo not given), the viability is 89% in experiment [1]; 89% (inactive) in experiment [3]; 102% (inactive) in [4]; 99.5% (inactive) in experiment [5]; 99.2% in experiment [6] (setting [16]); 99.5% in experiment [6] (setting [17]). Besides, the viability in [12] is 95.2% (inactive); in [13], 105% (inactive). Also, in experiment [2], the Her2 level is 90.5% (inactive). Further, the differential viability (reversal) in [6] (H69AR cells + 2 uM doxorubicin) was 0.26% (inactive). Also, the inhibition in experiment [7] was -6.89% (inactive); in [8] it was -2.3% (inactive); in [14], 1.43% (inactive). The growth inhibition is -9.25% (inactive) in [9] and -7.95% (inactive) in [10]. Also, in [11], the viability increase was -0.64% (inactive). Besides, in experiment [15], the RAM network inhibition was -0.21% (inactive).
For the compound `COc1ccc(NC(=O)C2Cc3ccccc3C(=O)O2)cc1` (stereo not given), the viability in experiment [1] was 90%; in experiment [3] it was 90% (inactive); in experiment [4], 104% (inactive); in experiment [5], 91.8% (inactive); in experiment [6] (setting [16]) it was 85.9%; in experiment [6] (setting [17]), 91.8%. In addition, the viability in experiment [12] is 105% (inactive); in experiment [13] it was 104% (inactive). Also, the Her2 level in [2] was 92.5% (inactive). Moreover, the differential viability (reversal) in experiment [6] (H69AR cells + 2 uM doxorubicin) was 5.95% (inactive). Further, the inhibition in [7] is -2.53% (inactive); in [8], -1.67% (inactive); in [14], 1.79% (inactive). Besides, the results for the growth inhibition in experiment [9] and in experiment [10] were 1.22% (inactive) and 1.67% (inactive), respectively. In addition, the viability increase in experiment [11] was 0.31% (inactive). The RAM network inhibition in experiment [15] was 3.16% (inactive).
